Caspase-1 inhib = blocks human caspase-1 allosterically or competitively; actives 0.03% (n = 75,000); P29466; Potency, µM (top dose mostly 57.5 µM), for inactives: at the highest dose activity change, negative = inhibition, actives largely listed as inhibitors; Caspase-1 enzyme, Ac-WEHD-AFC fluorogenic rate; AID 900;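 also: plate controls were vehicle for no effect and no substrate for full effect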
15-hLO inh = 15-hLO (ALOX15) enzyme inhibition | purified 15hLO-1, xylenol orange hydroperoxide absorbance | Potency, µM (titrated, usually from 57.1 µM), inactives show at the top dose activity change, negative = inhibition, hits mostly inhibitors | actives 1.4% (n = 74,000); also: % is scaled to controls: 0 for no effect and ±100 for the full control effect; nearly all actives have a fitted effect of over 55% in size
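Quantitative HTS in 25 mM Hepes pH 7.5 containing 0.01% Triton X-100: human 15hLO-1 at 40 nM, arachidonic acid at 50 uM, 6 min turnover. Product quantified via ferrous oxidation/xylenol orange, 573:405 nm absorbance ratio.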
Tau fil binding = tau filament binding. P10636. recombinant tau filaments, thioflavin S fluorescence, 15 h; filaments grown with octadecylsulfate alongside compound. Potency, µM (series often up to 57.1 µM), inactives show top-dose activity change, negative = inhibition. actives 2% (n = 71,000). AID 596;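 also: % is scaled to controls: 0 for no effect and ±100 for the full control effect; actives lower thioflavin S fluorescence by blocking filaments or displacing dye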
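His-tagged recombinant human tau (exons 2, 3 and 10 included), 1 uM, was induced to fibrillize by 30 uM sodium octadecylsulfate with compound present. After 15 h at 37 C, thioflavine S fluorescence (ex 450, em 510 nm) was read.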
ERK AVP inh = inhibitors of vasopressin-stimulated ERK signaling pathway. Potency, µM (doses to about 57.5 µM), for inactives: at the highest dose activity, negative = inhibition, usual class: inhibitors. HEK293-V1b, vasopressin-stimulated pERK AlphaScreen. AID 995. actives 0.99% (n = 72,000); also: % is scaled to controls: 0 for no effect and ±100 for the full control effect; nearly all actives have a fitted effect of over 55% in size
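V1b-HEK293 cells; cpd 30 min 37C; 25 nM vasopressin 5 min; lyse 10 min; AlphaScreen beads 5 hr RT. Normalized to DMSO basal and 25 nM vasopressin; AC50 by Hill fit.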
Casp7 inh = allosteric or competitive inhibitors of human caspase-7 | P55210 | actives 0.02% (n = 75,000) | AID 889 | recombinant caspase-7, Ac-DEVD-AFC fluorescence rate | Potency, µM (highest dose often 57.5 µM), for inactives: top-dose activity change, negative = inhibition, actives largely listed as inhibitors; active = well fitted inhibition curve with a large enough effect in the main read-out, with a control signal flat, not every such curve was filed as active; inconclusive = small, poorly fitted or top-dose-only effect, or a change in a side signal; also: % of control where 0% means no effect
Starred values were filed as active, the others as inactive; i = inactive; u = inconclusive; x = not tested or not shown; [ ] = remark or other dose. In the library only some 3.9% were active in any assay of this set; here they are far more common. Unless noted, calls follow the shape of the dose curve; as a rule, active = well fitted curve in the direction sought with a large enough effect; inconclusive = small, poorly fitted or top-dose-only effect, or another doubt; inactive = no such curve, though single readings can be large; an effect the other way counts as inactive or inconclusive. Potency is read from the fitted curve at half-maximal effect.

SMILES | Caspase-1 inhib | 15-hLO inh | Tau fil binding | ERK AVP inh | Casp7 inh
COC(=O)c1ccc(C(NC(=O)c2ccco2)[C@]2(C)C[C@H]2C2CCCCC2)cc1 (some centres not stated) | -3.1% | x | -4.6% | 26.4% | -27.3%
CCC(C)Nc1ccc(NC(C)CC)cc1 (configuration not stated) | u | u | 15.8µM* | 5.5% | -10.1%
Cn1c(=O)[nH]c(=O)c2c1nc(N1CCCCCC1)n2Cc1cccc2ccccc12 | 1.9% | -16.7% | 29.9% | -15.6% | -0.6%
N[C@@](CC(=O)O)(Cc1ccccc1)C(=O)O | -0.4%[11.5 µM] | -2.6%[11.4 µM] | 0.8%[11.4 µM] | 25.1%[11.5 µM] | 2.4%[11.5 µM]
Cc1ccc(C2C(C#N)=C(N)Oc3n[nH]c(C)c32)cc1 (configuration not stated) | -1.0% | -9.3% | 3.4% | 4.5% | 0.8%
C/C=C/c1ccc(OCCSc2nc(C)cc(=O)[nH]2)c(OC)c1 | -0.5% | -8.2% | 0.2% | -16.1% | -0.2%
Cc1ccc(CNC(=O)c2cc3c(=O)n4cccc(C)c4nc3n(CC3CCCO3)c2=N)cc1 (configuration not stated) | x | -0.3% | 1.26µM* | 2.3% | u
CC(=O)N1CCN(c2ccc(Nc3ncnc4c3oc3ccccc34)cc2)CC1 | -2.3% | -14.0% | 25.1µM* | 20µM* | -1.2%
Cc1ccc(C#N)cc1 | -3.0% | 8.0% | 5.0% | 6.1% | 1.4%
Nc1ccc(O)cc1C(=O)OCC(=O)C12CC3CC(CC(C3)C1)C2 | -4.8% | 12.6µM* | -26.8% | -2.4% | -11.3%
CCOc1ccc(-n2c(-c3ccco3)n[nH]c2=S)cc1 | -2.6% | 31.6µM* | -1.8% | -10.8% | -0.7%
CC(CN(C)C)NC(=O)c1ccc(Cc2nc3ccccc3[nH]2)cc1 (configuration not stated) | -1.9% | -2.9% | x | x | 2.9%
COc1ccc(-c2cc(C(=O)N/N=C/c3ccc(OC)c(OC)c3)[nH]n2)cc1 | -3.4% | -4.1% | x | x | -0.9%
C/C(=N\NC(N)=S)c1ccc[nH]1 | -2.0%[11.5 µM] | 2.9%[11.4 µM] | 8.3%[11.4 µM] | 2.0%[11.5 µM] | 1.0%[11.5 µM]
O=C(COC(=O)c1cccc(S(=O)(=O)N2CCN(c3ccccc3)CC2)c1)NCc1ccco1 | -5.1% | 25.1µM* | 49.5% | 19.6% | -14.7%
Cc1ccc(Cn2c(N3CCCCCC3)nc3c2c(=O)[nH]c(=O)n3C)cc1 | -1.6% | -15.4% | 14.7% | 15.8µM* | -0.1%
CCOc1ccccc1NC(=O)CC1Nc2ccccc2NC1=O (configuration not stated) | -6.2% | -3.1% | -29.3% | -6.3% | 0.0%
CCOc1ccc(-c2cc(CCCC(=O)NCc3cccnc3)no2)cc1 | -5.4% | 7.7% | 17.9% | 12.6µM* | 0.4%
Cc1ccc2nsnc2c1S(=O)(=O)NCc1cccnc1 | 0.5% | 1.1% | -6.9% | -1.8% | -1.3%
Cc1ccc2nsnc2c1S(=O)(=O)N1CCN(CCc2ccccc2)CC1 | -1.9% | -2.2% | 25.1µM* | u | 1.0%
CN1CCN(c2ncc3nc(-c4cccs4)c(=O)n(C[C@H]4CCCO4)c3n2)CC1 | x | u | i | 19.0% | u
CCCc1nnc2n1N=C(c1ccc(OC)c(OC)c1)CS2 | -0.8% | -4.0% | 15.1% | 15.8µM* | -0.1%
COc1ccc(-n2c(=O)cnc3cnc(Oc4cccc(Cl)c4)nc32)cc1 | -3.9% | 3.2% | -4.1% | -7.2% | -1.0%
COC(=O)c1cc(-c2c[nH]c3ccccc23)n[nH]1 | -1.0% | -10.8% | -3.2% | -15.2% | -1.1%
COc1ccccc1CNc1ncnc2ccc(-c3cccnc3)cc12 | -0.6% | -0.9% | 10.1% | 20µM* | 1.9%
COc1ccc(N2CCn3c2nc2c3c(=O)n(CCc3ccccc3)c(=O)n2C)c(OC)c1 | -0.9% | 4.7% | -12.7% | -9.2% | 2.3%
COc1ccc2nc(NC(=O)C3CCCN(S(=O)(=O)c4cccs4)C3)sc2c1 (configuration not stated) | -2.3% | -11.4% | 4.3% | u | -2.5%

High-throughput results from PubChem BioAssay.
